Data from PubChem BioAssay AID1159580 (chemical genetic matrix, 2015).
About 2,000 (36%) of roughly 5,500 compounds were called active. Another 18% or so got no clear call; they are omitted. No stated cut-off is given here; in the data, active means normalized growth mostly below about 0.91 (no sharp cut-off); inconclusive means no clear call, values can overlap the other calls; inactive means mostly above about 0.92. The list shows a part of the results.

Experiment: chemical genetic growth profiling, strain panel (AID 1159580);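 further: tested at 20 µM; growth read once vehicle control cultures reached saturation at 30 °C; 1 = growth at the plate median or of vehicle wells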
Details: growth OD

Measured: normalized growth

OC(CCN1CCCC1)(c1ccccc1)C1CCCCC1 (centres undefined)
inactive: S. cerevisiae deletion strains, locus YJR043C, strain POL32, stronger effect = lower value 1.01 | S. cerevisiae deletion strains, locus YJR066W, strain TOR1, stronger effect = lower value 0.973 | S. cerevisiae deletion strains, locus YKL009W, strain mrt4, stronger effect = lower value 0.977 | S. cerevisiae deletion strains, locus YKL068W, stronger effect = lower value 0.985 | S. cerevisiae deletion strains, locus YKL085W, strain MDH1 (second series), stronger effect = lower value 0.977 | S. cerevisiae deletion strains, locus YKL085W, strain MDH1, stronger effect = lower value 0.977 | S. cerevisiae deletion strains, locus YKL160W, strain elf1, stronger effect = lower value 0.975 | S. cerevisiae deletion strains, locus YKL190W, strain CNB1, stronger effect = lower value 0.996 | S. cerevisiae deletion strains, locus YKR001C, strain vps1, stronger effect = lower value 0.985 | S. cerevisiae deletion strains, locus YKR026C, strain gcn3, stronger effect = lower value 0.986 | S. cerevisiae deletion strains, locus YKR091W, strain srl3, stronger effect = lower value 0.992 | S. cerevisiae deletion strains, locus YLL001W, strain dnm1, stronger effect = lower value 0.956 | S. cerevisiae deletion strains, locus YLL026W, stronger effect = lower value 0.974 | S. cerevisiae deletion strains, locus YLL041C, strain sdh2, stronger effect = lower value 0.988 | S. cerevisiae deletion strains, locus YLR027C, strain aat2, stronger effect = lower value 0.969 | S. cerevisiae deletion strains, locus YLR039C, strain RIC1, stronger effect = lower value 1.05 | S. cerevisiae deletion strains, locus YLR058C, strain SHM2, stronger effect = lower value 0.994 | S. cerevisiae deletion strains, locus YLR102C, strain apc9, stronger effect = lower value 0.972 | S. cerevisiae deletion strains, locus YLR113W, strain HOG1, stronger effect = lower value 1 | S. cerevisiae deletion strains, locus YLR221C, strain rsa3, stronger effect = lower value 0.995 | S. cerevisiae deletion strains, locus YLR258W, strain gsy2, stronger effect = lower value 1 | S. cerevisiae deletion strains, locus YLR262C, strain YPT6 (second series), stronger effect = lower value 0.998 | S. cerevisiae deletion strains, locus YLR262C, strain YPT6, stronger effect = lower value 1.07 | S. cerevisiae deletion strains, locus YLR268W, strain sec22, stronger effect = lower value 0.946 | S. cerevisiae deletion strains, locus YLR320W, strain mms22, stronger effect = lower value 0.968 | S. cerevisiae deletion strains, locus YLR330W, strain CHS5, stronger effect = lower value 0.992 | S. cerevisiae deletion strains, locus YLR342W, strain FKS1 (second series), stronger effect = lower value 0.992 | S. cerevisiae deletion strains, locus YLR342W, strain FKS1, stronger effect = lower value 0.963 | S. cerevisiae deletion strains, locus YLR357W, strain rsc2, stronger effect = lower value 0.973 | S. cerevisiae deletion strains, locus YLR370C, strain arc18, stronger effect = lower value 0.972 | S. cerevisiae deletion strains, locus YLR371W, strain rom2, stronger effect = lower value 0.958 | S. cerevisiae deletion strains, locus YLR384C, strain iki3, stronger effect = lower value 0.969 | S. cerevisiae deletion strains, locus YLR418C, strain cdc73, stronger effect = lower value 0.957 | S. cerevisiae deletion strains, locus YML016C, strain PPZ1, stronger effect = lower value 0.991 | S. cerevisiae deletion strains, locus YML032C, strain rad52, stronger effect = lower value 0.97 | S. cerevisiae deletion strains, locus YML120C, strain ndi1, stronger effect = lower value 0.972 | S. cerevisiae deletion strains, locus YML124C, strain tub3, stronger effect = lower value 0.983 | S. cerevisiae deletion strains, locus YMR058W, strain fet3, stronger effect = lower value 0.981 | S. cerevisiae deletion strains, locus YMR078C, strain ctf18, stronger effect = lower value 0.966 | S. cerevisiae deletion strains, locus YMR125W, strain sto1, stronger effect = lower value 1 | S. cerevisiae deletion strains, locus YMR129W, stronger effect = lower value 0.99 | S. cerevisiae deletion strains, locus YMR205C, strain PFK2, stronger effect = lower value 0.985 | S. cerevisiae deletion strains, locus YMR223W, strain ubp8, stronger effect = lower value 0.999 | S. cerevisiae deletion strains, locus YMR231W, strain pep5, stronger effect = lower value 1 | S. cerevisiae deletion strains, locus YMR263W, strain SAP30, stronger effect = lower value 1 | S. cerevisiae deletion strains, locus YMR307W, strain GAS1, stronger effect = lower value 0.991 | S. cerevisiae deletion strains, locus YNL067W, strain RPL9B, stronger effect = lower value 0.998 | S. cerevisiae deletion strains, locus YNL071W, strain lat1, stronger effect = lower value 1.01 | S. cerevisiae deletion strains, locus YNL128W, strain TEP1, stronger effect = lower value 0.982 | S. cerevisiae deletion strains, locus YNL183C, strain NPR1, stronger effect = lower value 0.989 | S. cerevisiae deletion strains, locus YNL209W, strain ssb2, stronger effect = lower value 0.993 | S. cerevisiae deletion strains, locus YNL233W, strain BNI4, stronger effect = lower value 1.01 | S. cerevisiae deletion strains, locus YNL248C, strain rpa49, stronger effect = lower value 1.01 | S. cerevisiae deletion strains, locus YNL250W, strain rad50, stronger effect = lower value 0.967 | S. cerevisiae deletion strains, locus YNL271C, strain bni1, stronger effect = lower value 0.987 | S. cerevisiae deletion strains, locus YNL298W, strain CLA4, stronger effect = lower value 0.97 | S. cerevisiae deletion strains, locus YNL307C, strain MCK1, stronger effect = lower value 0.976 | S. cerevisiae deletion strains, locus YNL322C, strain KRE1 (second series), stronger effect = lower value 0.981 | S. cerevisiae deletion strains, locus YNR049C, strain mso1, stronger effect = lower value 0.998 | S. cerevisiae deletion strains, locus YNR052C, strain pop2, stronger effect = lower value 0.98 | S. cerevisiae deletion strains, locus YOL006C, strain TOP1, stronger effect = lower value 1.02 | S. cerevisiae deletion strains, locus YOL012C, strain htz1 0.758 | S. cerevisiae deletion strains, locus YOL147C, strain pex11, stronger effect = lower value 0.975 | S. cerevisiae deletion strains, locus YOR001W, strain rrp6, stronger effect = lower value 0.965 | S. cerevisiae deletion strains, locus YOR061W, strain CKA2, stronger effect = lower value 0.987 | S. cerevisiae deletion strains, locus YOR069W, strain VPS5, stronger effect = lower value 0.989 | S. cerevisiae deletion strains, locus YOR070C, strain gyp1, stronger effect = lower value 1 | S. cerevisiae deletion strains, locus YOR080W, strain dia2, stronger effect = lower value 0.983 | S. cerevisiae deletion strains, locus YOR083W, strain WHI5, stronger effect = lower value 0.956 | S. cerevisiae deletion strains, locus YOR106W, strain vam3, stronger effect = lower value 0.979 | S. cerevisiae deletion strains, locus YOR136W, strain idh2, stronger effect = lower value 0.982 | S. cerevisiae deletion strains, locus YOR144C, strain elg1, stronger effect = lower value 0.979 | S. cerevisiae deletion strains, locus YOR184W, strain ser1, stronger effect = lower value 0.985 | S. cerevisiae deletion strains, locus YOR231W, strain MKK1, stronger effect = lower value 0.963 | S. cerevisiae deletion strains, locus YOR265W, strain rbl2, stronger effect = lower value 0.988 | S. cerevisiae deletion strains, locus YOR270C, strain vph1, stronger effect = lower value 0.965 | S. cerevisiae deletion strains, locus YOR290C, strain snf2, stronger effect = lower value 1.01 | S. cerevisiae deletion strains, locus YOR316C, strain cot1, stronger effect = lower value 0.97 | S. cerevisiae deletion strains, locus YPL051W, strain arl3, stronger effect = lower value 0.987 | S. cerevisiae deletion strains, locus YPL078C, strain atp4, stronger effect = lower value 0.945 | S. cerevisiae deletion strains, locus YPL106C, strain sse1, stronger effect = lower value 1 | S. cerevisiae deletion strains, locus YPL240C, strain hsp82, stronger effect = lower value 0.978 | S. cerevisiae deletion strains, locus YPL256C, strain CLN2, stronger effect = lower value 1.02 | S. cerevisiae deletion strains, locus YPR119W, strain clb2, stronger effect = lower value 0.981 | S. cerevisiae deletion strains, locus YPR141C, strain kar3, stronger effect = lower value 0.978 | S. cerevisiae deletion strains, locus YPR163C, strain tif3, stronger effect = lower value 0.974 | S. cerevisiae deletion strains, locus YPR167C, strain met16, stronger effect = lower value 0.978 | S. cerevisiae deletion strains, strain wtn01, stronger effect = lower value 0.964 | S. cerevisiae strains, strain wild type, stronger effect = lower value 0.996
